This passage reports log2 fold change results from the supplement of paper PMC10849652.

About 8,800 targets were measured; listed, in parts, are those with a hit and a random draw of the rest. About 0.5% of all pairs of compound and target were hits.

Chain of UniProt P00480 (P00480 whole entry, looked up): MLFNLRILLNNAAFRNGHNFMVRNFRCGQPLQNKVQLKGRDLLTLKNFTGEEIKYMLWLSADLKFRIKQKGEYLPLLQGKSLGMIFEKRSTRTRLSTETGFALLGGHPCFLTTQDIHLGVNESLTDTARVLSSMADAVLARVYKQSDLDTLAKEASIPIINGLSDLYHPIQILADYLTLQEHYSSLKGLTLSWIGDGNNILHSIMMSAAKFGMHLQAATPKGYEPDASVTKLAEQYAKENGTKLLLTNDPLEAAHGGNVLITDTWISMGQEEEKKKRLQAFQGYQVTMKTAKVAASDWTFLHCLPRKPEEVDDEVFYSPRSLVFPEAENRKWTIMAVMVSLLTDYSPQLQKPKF
Chain of UniProt Q5SRE5 (Q5SRE5 whole entry, looked up): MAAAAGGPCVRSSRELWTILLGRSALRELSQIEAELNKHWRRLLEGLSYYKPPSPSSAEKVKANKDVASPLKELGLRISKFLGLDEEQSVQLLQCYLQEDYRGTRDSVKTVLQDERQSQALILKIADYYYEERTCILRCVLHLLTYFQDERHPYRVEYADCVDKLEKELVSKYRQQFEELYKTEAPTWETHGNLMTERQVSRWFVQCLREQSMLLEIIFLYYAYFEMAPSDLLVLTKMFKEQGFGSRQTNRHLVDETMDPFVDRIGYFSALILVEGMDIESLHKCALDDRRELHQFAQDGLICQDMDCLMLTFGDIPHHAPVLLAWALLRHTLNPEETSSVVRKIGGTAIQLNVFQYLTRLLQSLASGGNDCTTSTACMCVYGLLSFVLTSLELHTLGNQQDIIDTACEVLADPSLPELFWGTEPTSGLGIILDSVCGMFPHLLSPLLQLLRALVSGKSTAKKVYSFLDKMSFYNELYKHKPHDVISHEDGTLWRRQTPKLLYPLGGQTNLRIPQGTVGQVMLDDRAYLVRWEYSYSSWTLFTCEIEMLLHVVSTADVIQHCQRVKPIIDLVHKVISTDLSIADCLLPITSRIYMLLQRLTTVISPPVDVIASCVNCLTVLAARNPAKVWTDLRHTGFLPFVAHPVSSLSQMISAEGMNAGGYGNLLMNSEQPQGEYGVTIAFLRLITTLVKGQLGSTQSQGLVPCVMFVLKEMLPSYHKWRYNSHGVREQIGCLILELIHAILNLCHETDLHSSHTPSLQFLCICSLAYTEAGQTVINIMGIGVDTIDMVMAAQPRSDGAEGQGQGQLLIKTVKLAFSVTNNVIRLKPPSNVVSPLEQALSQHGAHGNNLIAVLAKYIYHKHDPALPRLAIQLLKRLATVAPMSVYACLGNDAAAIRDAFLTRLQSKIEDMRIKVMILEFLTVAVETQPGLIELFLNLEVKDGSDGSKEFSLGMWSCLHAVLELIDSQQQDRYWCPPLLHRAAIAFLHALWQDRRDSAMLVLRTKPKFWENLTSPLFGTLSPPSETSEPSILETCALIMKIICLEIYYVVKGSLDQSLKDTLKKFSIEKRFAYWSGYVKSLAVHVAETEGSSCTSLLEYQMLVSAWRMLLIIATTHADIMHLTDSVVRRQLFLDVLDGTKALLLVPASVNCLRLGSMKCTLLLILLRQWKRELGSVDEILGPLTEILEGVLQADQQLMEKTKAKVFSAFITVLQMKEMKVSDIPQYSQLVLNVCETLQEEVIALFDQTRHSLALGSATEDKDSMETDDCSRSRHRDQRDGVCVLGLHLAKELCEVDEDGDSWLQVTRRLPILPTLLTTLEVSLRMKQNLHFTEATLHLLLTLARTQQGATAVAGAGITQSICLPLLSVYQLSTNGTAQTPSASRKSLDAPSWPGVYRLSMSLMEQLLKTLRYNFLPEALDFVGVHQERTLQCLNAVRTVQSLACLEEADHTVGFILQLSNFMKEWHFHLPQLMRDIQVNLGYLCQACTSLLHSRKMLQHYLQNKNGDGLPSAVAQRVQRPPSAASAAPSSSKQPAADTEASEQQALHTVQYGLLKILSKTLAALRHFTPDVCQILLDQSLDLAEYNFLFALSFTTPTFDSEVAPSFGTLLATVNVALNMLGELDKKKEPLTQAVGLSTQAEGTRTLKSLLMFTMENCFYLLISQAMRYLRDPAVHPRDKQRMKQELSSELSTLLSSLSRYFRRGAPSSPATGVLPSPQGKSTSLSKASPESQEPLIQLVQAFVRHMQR
Chain of UniProt P55160 (P55160 whole entry, looked up): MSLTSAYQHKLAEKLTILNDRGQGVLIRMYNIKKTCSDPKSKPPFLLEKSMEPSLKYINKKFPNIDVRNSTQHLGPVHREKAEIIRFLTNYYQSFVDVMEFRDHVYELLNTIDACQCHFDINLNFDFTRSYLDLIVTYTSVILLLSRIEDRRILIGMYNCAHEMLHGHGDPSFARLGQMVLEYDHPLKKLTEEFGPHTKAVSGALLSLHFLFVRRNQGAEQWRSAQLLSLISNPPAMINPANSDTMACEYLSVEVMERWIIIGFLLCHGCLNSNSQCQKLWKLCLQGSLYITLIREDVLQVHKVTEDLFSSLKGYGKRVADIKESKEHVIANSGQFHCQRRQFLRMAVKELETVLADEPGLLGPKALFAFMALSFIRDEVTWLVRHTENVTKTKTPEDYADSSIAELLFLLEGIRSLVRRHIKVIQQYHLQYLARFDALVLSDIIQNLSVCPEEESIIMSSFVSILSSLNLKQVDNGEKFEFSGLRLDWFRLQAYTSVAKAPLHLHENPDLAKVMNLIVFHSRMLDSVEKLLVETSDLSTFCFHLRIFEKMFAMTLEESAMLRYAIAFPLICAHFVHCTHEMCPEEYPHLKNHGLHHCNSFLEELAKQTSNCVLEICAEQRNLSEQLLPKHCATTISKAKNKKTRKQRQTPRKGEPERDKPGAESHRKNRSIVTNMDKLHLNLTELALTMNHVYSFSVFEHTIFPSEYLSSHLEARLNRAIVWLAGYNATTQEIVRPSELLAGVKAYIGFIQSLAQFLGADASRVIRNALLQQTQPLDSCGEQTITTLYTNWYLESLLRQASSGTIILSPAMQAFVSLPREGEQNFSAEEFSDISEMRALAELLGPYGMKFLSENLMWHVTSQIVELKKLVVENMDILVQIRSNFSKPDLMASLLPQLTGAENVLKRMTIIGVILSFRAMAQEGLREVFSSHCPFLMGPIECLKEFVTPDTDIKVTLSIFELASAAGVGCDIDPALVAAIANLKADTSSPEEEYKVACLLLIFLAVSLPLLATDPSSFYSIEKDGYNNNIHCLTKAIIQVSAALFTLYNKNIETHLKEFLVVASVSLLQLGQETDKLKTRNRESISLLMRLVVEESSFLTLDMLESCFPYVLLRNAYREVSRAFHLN
Chain of UniProt Q9HBL8 (Q9HBL8 whole entry, looked up): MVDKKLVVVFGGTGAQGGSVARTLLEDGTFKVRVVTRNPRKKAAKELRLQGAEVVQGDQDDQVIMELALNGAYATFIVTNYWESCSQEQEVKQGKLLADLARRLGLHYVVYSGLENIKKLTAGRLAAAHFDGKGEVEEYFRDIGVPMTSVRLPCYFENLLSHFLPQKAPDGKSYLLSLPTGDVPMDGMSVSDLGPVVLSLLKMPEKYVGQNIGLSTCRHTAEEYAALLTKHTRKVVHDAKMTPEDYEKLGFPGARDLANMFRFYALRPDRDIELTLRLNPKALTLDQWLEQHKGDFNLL
Chain of UniProt Q01968 (Q01968 whole entry, looked up): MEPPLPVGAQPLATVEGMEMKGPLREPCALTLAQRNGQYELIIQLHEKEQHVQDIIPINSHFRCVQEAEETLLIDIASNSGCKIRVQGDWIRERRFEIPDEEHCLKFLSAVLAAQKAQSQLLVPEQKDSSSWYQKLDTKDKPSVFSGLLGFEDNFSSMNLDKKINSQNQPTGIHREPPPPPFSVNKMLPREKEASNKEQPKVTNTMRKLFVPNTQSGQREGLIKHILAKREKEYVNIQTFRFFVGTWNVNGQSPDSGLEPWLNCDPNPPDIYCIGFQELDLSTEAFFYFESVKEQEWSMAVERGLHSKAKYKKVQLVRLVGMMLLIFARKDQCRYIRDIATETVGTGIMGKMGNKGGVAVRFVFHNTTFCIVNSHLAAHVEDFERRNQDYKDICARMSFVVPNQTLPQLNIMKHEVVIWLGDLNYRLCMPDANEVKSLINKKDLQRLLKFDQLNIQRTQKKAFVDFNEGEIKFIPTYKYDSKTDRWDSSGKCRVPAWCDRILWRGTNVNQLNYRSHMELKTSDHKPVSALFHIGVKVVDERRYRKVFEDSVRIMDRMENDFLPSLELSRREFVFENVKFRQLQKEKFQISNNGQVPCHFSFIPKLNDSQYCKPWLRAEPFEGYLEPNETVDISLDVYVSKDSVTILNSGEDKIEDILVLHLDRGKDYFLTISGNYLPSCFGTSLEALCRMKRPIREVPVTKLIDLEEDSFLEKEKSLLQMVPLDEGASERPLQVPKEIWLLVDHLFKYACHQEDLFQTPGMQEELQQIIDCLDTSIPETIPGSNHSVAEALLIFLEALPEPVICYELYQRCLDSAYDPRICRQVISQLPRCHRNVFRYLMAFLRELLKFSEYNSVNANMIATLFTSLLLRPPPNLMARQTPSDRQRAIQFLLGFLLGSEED
Chain of UniProt Q15843 (Q15843 whole entry, looked up): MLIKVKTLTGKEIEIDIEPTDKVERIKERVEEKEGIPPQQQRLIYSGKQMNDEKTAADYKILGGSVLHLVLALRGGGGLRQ
Chain of UniProt Q9BPZ3 (Q9BPZ3 whole entry, looked up): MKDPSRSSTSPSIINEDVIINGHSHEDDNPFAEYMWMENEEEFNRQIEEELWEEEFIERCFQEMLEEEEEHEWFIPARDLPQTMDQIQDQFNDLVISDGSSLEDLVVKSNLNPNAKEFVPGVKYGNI
Chain of UniProt P03886 (P03886 whole entry, looked up): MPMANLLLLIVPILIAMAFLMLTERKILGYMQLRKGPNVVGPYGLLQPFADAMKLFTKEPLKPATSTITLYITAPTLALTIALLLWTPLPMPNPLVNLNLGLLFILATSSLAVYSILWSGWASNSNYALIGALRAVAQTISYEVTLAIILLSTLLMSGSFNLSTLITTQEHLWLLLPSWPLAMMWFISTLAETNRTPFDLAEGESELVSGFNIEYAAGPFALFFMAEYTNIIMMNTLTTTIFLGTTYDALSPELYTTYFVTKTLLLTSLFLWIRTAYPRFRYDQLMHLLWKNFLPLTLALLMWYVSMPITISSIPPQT

Compound in one assay: Cc1ccc(-n2nc(C(C)(C)C)cc2NC(=O)Nc2ccc(OCCN3CCOCC3)c3ccccc23)cc1 [doramapimod]
The assay is described as follows: log2 fold change, soluble protein after heating vs DMSO (PISA); higher = thermal stabilisation; K562 lysate, 10 uM; active = over 0.2 and 3.5 SD of the protein, either way, in both replicates (recomputed). Put shortly:
(§1)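 A 30 min treatment with 10 μM compound was applied to crude K562 extract at 1 mg/mL protein in PBS pH 7.4 with 1 mM MgCl2. Heating for 3 min spanned 48°C-58°C, after which aliquots were pooled, adjusted to 0.5% NP-40 at 4°C and spun at 21,000xg for 90 min. TMTpro 16plex LC-MS/MS of the supernatant, with channel sums equalised, gave values recorded as log-two fold change in thermal stability against solvent controls, from duplicates.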
Turning to PARD3 (UniProt Q8TEW0), the log2 fold change is -0.058 (inactive).

For NPM3 (UniProt O75607), the log2 fold change is 0.027 (inactive).

As to NCK1 (UniProt P16333), the log2 fold change is 0.03 (inactive).

As for MYOM1 (UniProt P52179), the log2 fold change is -0.436 (inactive).

Take OCRL (UniProt Q01968): the log2 fold change was 0.033 (inactive).

Turning to NUP188 (UniProt Q5SRE5), the log2 fold change was -0.034 (inactive).

In the case of NDUFS1 isoform 2 (UniProt P28331), the log2 fold change was 0.024 (inactive).

In the case of NOB1 (UniProt Q9ULX3), the log2 fold change is -0.023 (inactive).

On to NUMB (UniProt P49757), for which the log2 fold change is 0.125 (inactive).

Take PAIP2 (UniProt Q9BPZ3): the log2 fold change was 0.043 (inactive).

For NEDD8 (UniProt Q15843), the log2 fold change was -0.049 (inactive).

NLRP2 (UniProt Q9NX02): the log2 fold change was 0.051 (inactive).

On to NAA35 (UniProt Q5VZE5), for which the log2 fold change was 0.031 (inactive).

For the target NCAPD2 (UniProt Q15021), the log2 fold change is 0.011 (inactive).

With PBK (UniProt Q96KB5), the log2 fold change was -0.021 (inactive).

As for PAFAH1B3 (UniProt Q15102), the log2 fold change is 0 (inactive).

Take PAK4 (UniProt O96013): the log2 fold change was -0.236 (inactive).

For MTA1 (UniProt Q13330), the log2 fold change was -0.009 (inactive).

In the case of PAN2 isoform 2 (UniProt Q504Q3), the log2 fold change is 0.09 (inactive).

Regarding OSBPL6 isoform 5 (UniProt Q9BZF3), the log2 fold change was 0.005 (inactive).

For the target PARP14 (UniProt Q460N5), the log2 fold change is -0.013 (inactive).

As for PAK1 (UniProt Q13153), the log2 fold change is -0.035 (inactive).

As to NIPBL (UniProt Q6KC79), the log2 fold change was 0.033 (inactive).

For the target NEK7 (UniProt Q8TDX7), the log2 fold change is 0.016 (inactive).

Turning to NCKAP1L (UniProt P55160), the log2 fold change is -0.011 (inactive).

MYH11 isoform 2 (UniProt P35749): the log2 fold change was -0.044 (inactive).

On to OTC (UniProt P00480), for which the log2 fold change is 0.168 (inactive).

With NUB1 (UniProt Q9Y5A7), the log2 fold change is -0.023 (inactive).

As for NARF (UniProt Q9UHQ1), the log2 fold change was 0.012 (inactive).

Consider NEK9 (UniProt Q8TD19), for which the log2 fold change was -0.033 (inactive).

In the case of NMRAL1 (UniProt Q9HBL8), the log2 fold change was 0.036 (inactive).

Regarding NCAPD3 (UniProt P42695), the log2 fold change was 0.02 (inactive).

Consider MT-ND1 (UniProt P03886), for which the log2 fold change is 0.041 (inactive).

For the target MTA3 (UniProt Q9BTC8), the log2 fold change is 0.002 (inactive).

In the case of NIFK (UniProt Q9BYG3), the log2 fold change is -0.009 (inactive).

Compound in the next assay: Cc1ccc(NC(=O)c2ccc(CN3CC[C@H](N(C)C)C3)c(C(F)(F)F)c2)cc1Nc1nccc(-c2cncnc2)n1 [bafetinib]
The assay is described as above. Put shortly: as §1
As for PARD3 (UniProt Q8TEW0), the log2 fold change was -0.054 (inactive).

For the target NPM3 (UniProt O75607), the log2 fold change is 0.04 (inactive).

Take NCK1 (UniProt P16333): the log2 fold change was -0.033 (inactive).

In the case of MYOM1 (UniProt P52179), the log2 fold change was -0.252 (inactive).

As for OCRL (UniProt Q01968), the log2 fold change was 0.001 (inactive).

Consider NUP188 (UniProt Q5SRE5), for which the log2 fold change is -0.031 (inactive).

In the case of NDUFS1 isoform 2 (UniProt P28331), the log2 fold change was -0.013 (inactive).

As for NOB1 (UniProt Q9ULX3), the log2 fold change was -0.041 (inactive).

For the target NUMB (UniProt P49757), the log2 fold change was -0.069 (inactive).

Turning to PAIP2 (UniProt Q9BPZ3), the log2 fold change is 0.073 (inactive).

Consider NEDD8 (UniProt Q15843), for which the log2 fold change is -0.117 (inactive).

In the case of NLRP2 (UniProt Q9NX02), the log2 fold change was -0.023 (inactive).

For the target NAA35 (UniProt Q5VZE5), the log2 fold change is -0.057 (inactive).

In the case of NCAPD2 (UniProt Q15021), the log2 fold change was -0.036 (inactive).

As to PBK (UniProt Q96KB5), the log2 fold change was -0.02 (inactive).

Consider PAFAH1B3 (UniProt Q15102), for which the log2 fold change was 0.048 (inactive).

On to PAK4 (UniProt O96013), for which the log2 fold change was -0.011 (inactive).

In the case of MTA1 (UniProt Q13330), the log2 fold change was 0.023 (inactive).

With PAN2 isoform 2 (UniProt Q504Q3), the log2 fold change was -0.108 (inactive).

For OSBPL6 isoform 5 (UniProt Q9BZF3), the log2 fold change is 0.32 (inactive).

PARP14 (UniProt Q460N5): the log2 fold change was -0.081 (inactive).

As to PAK1 (UniProt Q13153), the log2 fold change was 0.002 (inactive).

With NIPBL (UniProt Q6KC79), the log2 fold change is 0.001 (inactive).

Consider NEK7 (UniProt Q8TDX7), for which the log2 fold change is -0.026 (inactive).

On to NCKAP1L (UniProt P55160), for which the log2 fold change is -0.324 (inactive).

Take MYH11 isoform 2 (UniProt P35749): the log2 fold change is 0.303 (inactive).

Regarding OTC (UniProt P00480), the log2 fold change was -0.412 (inactive).

For the target NUB1 (UniProt Q9Y5A7), the log2 fold change is -0.047 (inactive).

As for NARF (UniProt Q9UHQ1), the log2 fold change was -0.008 (inactive).

On to NEK9 (UniProt Q8TD19), for which the log2 fold change was 0.014 (inactive).

Consider NMRAL1 (UniProt Q9HBL8), for which the log2 fold change is 0.005 (inactive).

Turning to NCAPD3 (UniProt P42695), the log2 fold change is -0.024 (inactive).

Consider MT-ND1 (UniProt P03886), for which the log2 fold change is 0.022 (inactive).

Consider MTA3 (UniProt Q9BTC8), for which the log2 fold change is -0.048 (inactive).

In the case of NIFK (UniProt Q9BYG3), the log2 fold change was -0.026 (inactive).
